Results from PubChem BioAssay (NCATS).
Records with an inconclusive call do not appear. Activity calls are given as the source filed them. Calls come from the whole dose curve; as a rule, active = well fitted inhibition curve with a large enough effect; inconclusive = small, poorly fitted or top-dose-only effect; inactive = no such curve, though single readings can be large or run the other way.

Biological target: Aldehyde dehydrogenase 1A1 (Homo sapiens) (UniProt P00352)
Assay: qHTS for Inhibitors of the Aldehyde Dehydrogenase Family (ALDH1A1) Confirmatory screens (AID 2061316); note: nearly all actives have a fitted effect of over 65% in size; for activity change, negative = inhibition: % is set by controls: 0 for no effect and ±100 for the full control effect
Conditions: ALDH inhibition qHTS; series mostly up to 47.3 µM; activity change, negative = inhibition: at the top concentration
Potency is the fitted concentration of half-maximal effect.

Compound | activity change, negative = inhibition | outcome | Potency
CCN1C(=O)C=CC1=O | -11.7% (inactive) | – | –
OCC1O[C@H]([S-])[C@H](O)[C@@H](O)[C@@H]1O.[Au+] (stereo not given in full) | – | inactive | –
CN(C)c1cc2c(Nc3ccc4c(cnn4Cc4ccccc4)c3)ncnc2cn1 | -5.65% (inactive) | – | –
O=c1onc2cnc3ccccc3n12 | – | – | 4 µM (active)

Test system: not listed separately
Assay: BET inhibitor-based combinations targeting novel dependencies in MECOM-rearranged (r) AML: MV-4-11 cell line (AID 2202233); note: nearly all actives have a fitted effect of over 45% in size;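 for viability, % of control: plate controls were DMSO for no effect and blank wells for full effect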
Conditions: MV-4-11 AML viability, CellTiter-Glo luminescence, 48 h; series mostly up to 46 µM; viability, % of control: at the top concentration
Outline: (§1)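 Cells at 500/well were exposed for 48 hr to MIPE v5.0 drugs as 11-point dose curves. Viability was read by CellTiter-Glo luminescence and normalized to DMSO and empty-well controls. Activity was expressed as AUC and per-cell-line Z-AUC.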

Compound | Potency | viability, % of control
COc1cc2ncnc(Nc3cccc(Cl)c3)c2cc1OC | 8.33 µM (active) | –
CNCCCC12CCC(c3ccccc31)c1ccccc12 | 29.5 µM (active) | –
O=C(O)CCc1ccc(NCc2cccc(Oc3ccccc3)c2)cc1 | – | 131% (inactive)

Test system: not listed separately
Assay: BET inhibitor-based combinations targeting novel dependencies in MECOM-rearranged (r) AML: HNT-34 cell line (AID 2202234); note: nearly all actives have a fitted effect of over 35% in size;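 for viability (% of control): plate controls were vehicle wells for no effect and cell-free wells for full effect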
Conditions: HNT-34 AML viability, CellTiter-Glo luminescence, 48 h; series mostly up to 46 µM; viability (% of control): at the top concentration
Outline: as §1

Compound | Potency | viability (% of control)
COc1cc2ncnc(Nc3cccc(Cl)c3)c2cc1OC | 13.2 µM (active) | –
CNCCCC12CCC(c3ccccc31)c1ccccc12 | 23.5 µM (active) | –
O=C(O)CCc1ccc(NCc2cccc(Oc3ccccc3)c2)cc1 | – | 108% (inactive)
